USP10 block: inhibitors of human USP10 deubiquitinase | Ubiquitin carboxyl-terminal hydrolase 10 (Homo sapiens), Q14694 | purified USP10, Ub-rhodamine fluorescence, 60 min | inhibition, % at 20 µM | hit rate 1.1% among 47,000 | AID 1645856, 2021
USP17 block: inhibitors of human USP17 deubiquitinase; purified USP17, Ub-rhodamine cleavage fluorescence, 3 h; inhibition, % at 50 µM; hit rate 6.5% among 47,000
Target sequence (A8MUK1 whole entry, looked up): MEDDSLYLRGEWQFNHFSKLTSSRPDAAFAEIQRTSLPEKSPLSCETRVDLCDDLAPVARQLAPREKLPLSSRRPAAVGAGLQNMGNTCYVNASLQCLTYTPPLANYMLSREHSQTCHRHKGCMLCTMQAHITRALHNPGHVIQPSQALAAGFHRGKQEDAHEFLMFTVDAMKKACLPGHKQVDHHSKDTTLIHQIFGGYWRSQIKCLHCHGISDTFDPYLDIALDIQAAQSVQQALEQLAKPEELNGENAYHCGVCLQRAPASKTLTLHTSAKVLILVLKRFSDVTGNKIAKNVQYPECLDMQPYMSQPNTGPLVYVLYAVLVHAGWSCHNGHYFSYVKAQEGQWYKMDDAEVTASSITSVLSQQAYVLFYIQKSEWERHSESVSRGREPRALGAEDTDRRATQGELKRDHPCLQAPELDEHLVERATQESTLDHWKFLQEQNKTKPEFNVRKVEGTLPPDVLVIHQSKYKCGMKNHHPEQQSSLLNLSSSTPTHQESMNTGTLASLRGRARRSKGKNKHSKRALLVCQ
USP30 inh: inhibitors of human USP30 deubiquitinase | purified USP30, Ub-rhodamine cleavage fluorescence | hit rate 5.3% among 47,000 | inhibition, % at 25 µM
USP28 inh: inhibitors of human USP28 deubiquitinase | Ubiquitin carboxyl-terminal hydrolase 28 (Homo sapiens), Q96RU2 | purified USP28, Ub-rhodamine cleavage fluorescence, 30 min | inhibition, % at 25 µM | hit rate 3% among 47,000
USP8 inh: inhibitors of human USP8 deubiquitinase; hit rate 4.2% among 47,000; Ubiquitin carboxyl-terminal hydrolase 8 (Homo sapiens), P40818; purified USP8, Ub-rhodamine cleavage fluorescence, 30 min; inhibition, % at 20 µM
The depositor's hits bear a star; . = not tested or not shown. This is a sample that favours compounds with a hit; in the whole collection about 13% have one here. No stated cut-off is given here; in the data, active means inhibition above about 30%; inactive means the rest.

SMILES | USP10 block | USP17 block | USP30 inh | USP28 inh | USP8 inh
Cn1c(=O)c2c(nc(CN3CCN(c4ccccc4)CC3)n2CCN2CCOCC2)n(C)c1=O | 0 | -5 | -3 | -2 | -1
CC1CCCN(CCCNC(=O)c2ccc(N3CCc4ccccc43)s2)C1 (stereo not drawn) | -1 | 3 | 24 | 58* | -16
Cc1ccc(NC(=O)C2CCN(C(=O)c3cc(-c4ccncc4)n[nH]3)CC2)cc1Cl | -2 | 63* | 63* | 37* | 17
Cn1nc(C2CCN(C(=O)COc3ccccc3F)CC2)c2nccnc21 | -2 | -9 | -5 | -6 | -1
Cc1ccc(NC(=O)N2CCC3(CC2)NC(=O)C(CC(C)C)NC3=O)cc1 (stereo not drawn) | 2 | 43* | 46* | 17 | 21
CCOc1ccc2[nH]c3c(=O)n(CCC4=CCCCC4)cnc3c2c1 | 9 | . | 17 | 15 | 47*
CSc1cccc(NC(=O)CCc2ccc3nc(NC(C)=O)sc3c2)c1 | 1 | 16 | 54* | 11 | -142
O=C(Nc1nc2c(s1)CN(S(=O)(=O)C1CC1)CC2)c1c(F)cccc1F | 3 | -32 | -19 | -10 | -78
COc1ccc(-c2csc3ncnc(OCC(=O)Nc4ccc5c(c4)OCO5)c23)cc1OC | 2 | 18 | -8 | 7 | 7
COc1ccccc1CN1CCC([C@@H]2C[C@H](C(F)(F)F)n3ncnc3N2)CC1 | 1 | 11 | 31* | 8 | 15
COc1ccc(CC(=O)N2CC[C@H]3N(C)CC[C@@]3(C(=O)N3CCCC3)CC2)cc1 | -1 | -71 | -19 | -17 | -306
COc1cc(N)c(Cl)cc1C(=O)OCC(=O)NCc1ccc2c(c1)OCO2 | -2 | 4 | -23 | 0 | -6
O=C1CC(C(=O)Nc2ccccc2F)N=C(N2CCN(c3ccc(F)cc3)CC2)N1 (stereo not drawn) | 3 | 3 | 0 | -3 | 15
N#Cc1c(-c2cccc(C(F)(F)F)c2)nc(-c2ccccn2)nc1N1CCOCC1 | -2 | 14 | 27 | 8 | -25
Cc1cc(OCCOCCN2CCN(C)CC2)cc(C)c1Cl | 0 | 0 | 5 | 33* | -7
COc1ccc(NC(=O)CN2CCN(c3ccc(C(C)=O)cc3)CC2)cc1S(=O)(=O)N1CCCCC1 | 1 | 36* | 54* | 10 | 6
CCOc1ccccc1NC(=O)Cn1ccn2nc(-c3ccc(OC)cc3)cc2c1=O | 7 | 50* | 43* | 6 | 4
COc1ccc(-c2nc3cnccn3c2Nc2ccccc2C)cc1OC | -3 | -16 | -28 | -9 | -19
Cc1ccc(O)c(NC(=O)c2cc(C(C)C)on2)c1 | 7 | 14 | 19 | 2 | 4
Cc1cc(N)n(-c2nc3ccccc3s2)n1 | 0 | 36* | 41* | 17 | -122
Cc1ccc(NC(=O)COc2ccc3oc4c(c3c2)CCCC4)cc1 | 9 | 14 | 38* | 17 | 30
CCC1Oc2ccccc2C(=O)N(Cc2ccccc2Cl)C1=O (stereo not drawn) | 4 | 15 | 24 | 17 | 22
CC(OC(=O)c1c2c(nc3ccccc13)CCCCC2)C(=O)Nc1ccc2ccccc2c1 (stereo not drawn) | 13 | 63* | 27 | 44* | 35*
Cc1c(C(=O)Nc2ccn(C)n2)oc2ccc(Cl)cc12 | -3 | 28 | 0 | -5 | -4
O=C1[C@H]2Cc3c([nH]c4ccccc34)C(c3cccc([N+](=O)[O-])c3)N2C(=O)CN1Cc1ccco1 (stereo partly drawn) | 7 | 40* | -3 | 1 | -14
SMILES | USP10 block | USP17 block | USP30 inh | USP28 inh | USP8 inh
NCCNC(=O)NC1CCN(c2nc(-c3cccnc3)nc3ccccc23)CC1 | 5 | -11 | 21 | 10 | -85
N#Cc1cccc(NC(=O)c2ccc3c(=O)n4c(nc3c2)CCCCC4)c1 | 3 | 36* | 29 | 23 | 25
Cc1cccc(N2C(=O)/C(=C\c3cc(C#N)n(C)c3C)c3ccccc3C2=O)c1 | 35* | 20 | -57 | 6 | 56*
CCc1ocnc1C(=O)N1CCCC1c1noc(C2CC2)n1 (stereo not drawn) | -4 | -22 | -42 | -17 | -16
CCOc1ccccc1-n1cc(C(=O)c2cc(F)ccc2O)cc(C#N)c1=O | -4 | -8 | -8 | 4 | -49
CCCCNC(=O)CCCn1c(=O)c2ccccc2n(CC(=O)NCCC2=CCCCC2)c1=O | 7 | 24 | 14 | 10 | 0
CCOC(=O)c1ccc(OCC2c3cc(OC)c(OC)cc3CCN2C(=O)C(C)Oc2ccccc2)cc1 (stereo not drawn) | -6 | 32* | -29 | 0 | 85*
COc1ccc(NC(=O)CN2C(=O)C(C)=C(c3ccccc3)S2(=O)=O)c(OC)c1 | -3 | 7 | 1 | 2 | 3
COc1ccc2c(c1)CCCC21NC(=O)N(Cc2ccc(C#N)cc2)C1=O (stereo not drawn) | -4 | -11 | -30 | 0 | 10
Cc1cc(C)n(-c2nc3ccccc3nc2N2CCN(c3ccc([N+](=O)[O-])cc3)CC2)n1 | 0 | -3 | 13 | 2 | -5
COc1ccc2c(c1)CCc1c-2n[nH]c1-c1nc(-c2ccccn2)no1 | -6 | 33* | -58 | -28 | -12
O=C(Nc1ccccc1)C1Cn2ccnc2C2(CCN(C(=O)c3ccccc3)CC2)O1 (stereo not drawn) | -5 | -15 | 13 | 0 | -101
COc1cccc(NC(=O)C(C)n2cnc3nc(N4CCCCC4)ncc3c2=O)c1 (stereo not drawn) | 0 | 2 | 5 | -1 | 17
CCN1CCN(S(=O)(=O)c2cc(-c3nnc(C4CCCC4)o3)co2)CC1 | -4 | -7 | -21 | -7 | -4
CC(OC(=O)CCc1nc2ccccc2[nH]c1=O)C(=O)Nc1cccc(Cl)c1Cl (stereo not drawn) | -4 | 10 | -82 | -15 | -60
Cc1ccccc1-c1noc(-c2cccn(CC(=O)Nc3ccccc3F)c2=O)n1 | -6 | 8 | -36 | -24 | 76*
COc1cc(-c2nnc(CSc3ccc(C(F)(F)F)cn3)o2)cc(OC)c1OC | -6 | 27 | 38* | 13 | 5
CC(OC(=O)c1cc(=O)[nH]c2ccccc12)C(=O)Nc1ccc(F)cc1Cl (stereo not drawn) | 11 | 45* | 12 | 19 | 18
CCn1c(=O)n(CC(=O)c2ccccc2)c2c(C(N)=O)nc(-c3ccc(C)o3)nc21 | 0 | 34* | -18 | -8 | -5
O=C(Nc1cccc2ccccc12)C1CCN(c2ccc(-c3ccc(F)cc3)nn2)CC1 | 20 | 44* | . | . | 3
Cc1ccc(-c2cc3nc(Nc4ccc(C(N)=O)cc4)ccn3n2)cc1 | -6 | . | -108 | -22 | 71*
CC(Sc1n[nH]c2nc3ccccc3n12)C(=O)Nc1ccc2c(c1)OCCO2 (stereo not drawn) | -4 | 39* | -9 | 26 | -5
CNc1nc(C2CCCN(C(=O)c3cc(C4CC4)on3)C2)nc2c1CCN(C)C2 (stereo not drawn) | -3 | -27 | -196 | -76 | 36*
O=S(=O)(c1ccc(Cl)cc1)N1CCN(c2ccnc3cc(Cl)ccc23)CC1 | 4 | 7 | 30* | 7 | -4
COc1ccc(C(=O)Nc2ccc(C)c(N3CCCC3=O)c2)cc1 | -1 | -24 | -10 | -8 | -6
COc1ccc2c(c1)c(=O)c(S(=O)(=O)c1ccc(F)cc1)cn2Cc1cccc(F)c1 | 39* | 16 | 25 | 0 | 25
O=C(NCc1noc(C2CCCCC2)n1)C1CCCCC1 | -1 | -4 | -14 | -6 | 1

Screening data as filed in PubChem.
